According to PubChem BioAssay AID1159554 (Broad Institute, 2015):
Hit rate of the full screen: of about 94,000 compounds, about 2,100 (2.2%) were called active. No stated cut-off is given here; in the data, active means activity change below about -80%; inconclusive means no clear call, values can overlap the other calls; inactive means above that. Shown is part of a subset that was picked to be rich in actives.

Test: Dd2 malaria parasite growth inhibition – SYBR Green fluorescence, single dose replicates, primary screen (AID 1159554)
Settings: P. falciparum Dd2 growth, 72 h, at 10 µM, active compounds read low

Question: Which activity change does the source give for C[C@@H]1CN([C@H](C)CO)C(=O)c2cc(NC(=O)Nc3ccc(F)cc3)ccc2O[C@@H](C)CCCCO[C@H]1CN(C)Cc1ccc(Cl)c(Cl)c1 here?
Answer: The activity change was -77.2% (inactive).

Question: With C[C@H]1CN([C@@H](C)CO)C(=O)c2cccc(NC(=O)CCCCCC(=O)Nc3ccccc3N)c2O[C@@H]1CN(C)CC1CCCCC1 as the compound, how does the activity change read?
Answer: The activity change was -83.5% (active).

Question: Which activity change does the source give for COc1ccccc1S(=O)(=O)N1C[C@@H](O)COC[C@H]2O[C@H](CC(=O)O)CC[C@@H]21 here?
Answer: The activity change was -3.23% (inactive).

Question: Which activity change does the source give for CNC(=O)C[C@@H]1CC[C@@H]2[C@H](COC[C@@H](O)CN2S(=O)(=O)c2ccccc2Cl)O1 here?
Answer: The activity change was 24.5% (inactive).

Question: With CO[C@@H]1CN(C)C(=O)c2ccc(NS(C)(=O)=O)cc2OC[C@@H](C)N(C(=O)CC2CC2)C[C@@H]1C as the compound, how does the activity change read?
Answer: Its activity change is 16.2% (inactive).

Question: Which activity change does the source give for CO[C@@H]1CN(C)C(=O)c2cc(NS(=O)(=O)c3ccccc3)ccc2OC[C@@H](C)N(C(=O)NC(C)C)C[C@@H]1C here?
Answer: Its activity change is 20.8% (inactive).

Question: With C[C@H](O)C#Cc1ccc2c(c1)O[C@H](CN(C)C(=O)C1CC1)[C@@H](C)CN([C@H](C)CO)S2(=O)=O as the compound, how does the activity change read?
Answer: Its activity change is 46.3% (inactive).

Question: Which activity change does the source give for CCCN1C[C@H](C)[C@@H](OC)CN(C)C(=O)c2ccc(NC(=O)c3cnccn3)cc2OC[C@H]1C here?
Answer: The activity change was 13.8% (inactive).

Question: Which activity change does the source give for COc1ccc2c3c([nH]c2c1)[C@H](CO)N(Cc1ccc(F)cc1)CC31CCN(Cc2ccccn2)CC1 here?
Answer: The activity change was -89.5% (active).

Question: With C/C=C/c1ccccc1[C@@H]1[C@@H](CO)N(S(=O)(=O)c2cccc(F)c2)[C@H]1C#N as the compound, how does the activity change read?
Answer: Its activity change is -88% (active).

Question: Which activity change does the source give for C[C@H](CO)N1C[C@H](C)[C@H](CN(C)C(=O)C2CCCCC2)Oc2ncc(C#Cc3cccc(F)c3)cc2C1=O here?
Answer: The activity change was -86.4% (active).

Question: Which activity change does the source give for CO[C@H]1CN(C)C(=O)c2ccc(NC(=O)C3CC3)cc2OC[C@H](C)N(C(=O)CN2CCOCC2)C[C@@H]1C here?
Answer: The activity change was 26.1% (inactive).

Question: Which activity change does the source give for COc1ccc2c3c(n(C)c2c1)[C@H](CO)NCC31CN(Cc2cc(F)ccc2F)C1 here?
Answer: Its activity change is 23% (inactive).

Question: For CC(C)NC(=O)N[C@H]1CC[C@H](CC(=O)N2CCCCC2)O[C@@H]1CO, which activity change is on record?
Answer: Its activity change is 36.7% (inactive).

Question: For O=C(C[C@H]1CC[C@H]2[C@@H](COC[C@@H](O)CN2CC2CCOCC2)O1)NCc1ccc(Cl)cc1, which activity change is on record?
Answer: Its activity change is -4.66% (inactive).

Question: Which activity change does the source give for Cc1cc(C(=O)Nc2cccc3c2O[C@@H](CN(C)Cc2ccncc2)[C@@H](C)CN([C@@H](C)CO)C3=O)n(C)n1 here?
Answer: Its activity change is 6.17% (inactive).

Question: With C[C@@H]1CN([C@@H](C)CO)S(=O)(=O)c2ccc(/C=C/c3ccccc3)cc2O[C@H]1CN(C)C(=O)C1CC1 as the compound, how does the activity change read?
Answer: The activity change was -88.7% (active).

Question: With COc1ccc2c3c([nH]c2c1)[C@@H](CO)N(C(=O)C1CC1)CC31CCN(Cc2nccs2)CC1 as the compound, how does the activity change read?
Answer: The activity change was -26.9% (inactive).

Question: For C[C@H]1CN([C@@H](C)CO)C(=O)c2cccc(NC(=O)c3cnccn3)c2O[C@@H]1CN(C)Cc1ccc(Oc2ccccc2)cc1, which activity change is on record?
Answer: Its activity change is -3.4% (inactive).

Question: Which activity change does the source give for C/C=C/c1ccc([C@@H]2[C@H](CO)N(CC3CCCC3)C23CN(C(=O)CC)C3)cc1 here?
Answer: Its activity change is -53.8% (inactive).

Question: Which activity change does the source give for CCC(=O)Nc1ccc2c(c1)C(=O)N(C)C[C@H](OC)[C@H](C)CN(C(=O)c1ccccn1)[C@@H](C)CO2 here?
Answer: Its activity change is 15.8% (inactive).

Question: With COc1ccc(NC(=O)Nc2ccc3c(c2)C(=O)N([C@@H](C)CO)C[C@H](C)[C@H](CN(C)CC2CCCCC2)O3)cc1 as the compound, how does the activity change read?
Answer: The activity change was 13.9% (inactive).

Question: Which activity change does the source give for C[C@@H]1CN([C@H](C)CO)C(=O)c2cc(-c3ccccc3)cnc2O[C@H]1CN(C)C(=O)NC1CCCC1 here?
Answer: Its activity change is -13% (inactive).

Question: Which activity change does the source give for COCC(=O)Nc1ccc2c(c1)C(=O)N(C)[C@H]1CC[C@@H](CC(=O)NCc3cccc(F)c3)O[C@H]1CO2 here?
Answer: Its activity change is -2.71% (inactive).

Question: With CN1c2ccc(C3=CCCCC3)cc2[C@@H]2[C@@H](CCN2C(=O)Nc2cc(F)ccc2F)[C@@H]1CO as the compound, how does the activity change read?
Answer: Its activity change is -41.1% (inactive).

Question: With COc1ccc(S(=O)(=O)N(C)C[C@H]2OCCCC[C@@H](C)Oc3ccc(NS(=O)(=O)c4ccc(C)cc4)cc3C(=O)N([C@@H](C)CO)C[C@@H]2C)cc1 as the compound, how does the activity change read?
Answer: The activity change was -36.4% (inactive).

Question: Which activity change does the source give for C[C@@H]1CCCCO[C@H](CN(C)C(=O)Nc2ccc(C(F)(F)F)cc2)[C@@H](C)CN([C@@H](C)CO)C(=O)c2cc(NC(=O)Nc3cccc4ccccc34)ccc2O1 here?
Answer: Its activity change is -88.3% (active).

Question: Which activity change does the source give for CCCNC(=O)N1C[C@H]2[C@@H](c3ccccc31)[C@@H](CO)N2C(=O)NCCC here?
Answer: Its activity change is -1.9% (inactive).

Question: For C[C@H](CO)N1C[C@H](C)[C@H](CN(C)C(=O)C2CCC2)Oc2ncc(C#CCc3ccccc3)cc2C1=O, which activity change is on record?
Answer: Its activity change is -34.2% (inactive).

Question: With CC(C)(C)[S@](=O)N1Cc2cc(C(=O)N3CCCCC3)nc(-c3cccc(Br)c3)c2[C@@H]1CCO as the compound, how does the activity change read?
Answer: The activity change was -2.81% (inactive).

Question: For OC[C@H]1[C@@H](c2ccc(/C=C/c3ccccc3)cc2)[C@H]2CN(Cc3cccnc3)CCCCN21, which activity change is on record?
Answer: The activity change was -61.1% (inactive).

Question: Which activity change does the source give for CC(=O)N1[C@H](CO)[C@H](c2ccccc2)C12CN(C(=O)c1ccccn1)C2 here?
Answer: The activity change was -28.2% (inactive).

Question: Which activity change does the source give for C[C@H](CO)N1C[C@H](C)[C@H](CN(C)Cc2ccccc2)Oc2ccc(NC(=O)CCCCCC(=O)Nc3ccccc3N)cc2C1=O here?
Answer: Its activity change is -61% (inactive).

Question: Which activity change does the source give for COCC(=O)Nc1ccc2c(c1)OC[C@H](C)N(C(=O)c1cnccn1)C[C@@H](C)[C@@H](OC)CN(C)C2=O here?
Answer: The activity change was -61.6% (inactive).

Question: With COc1ccc2c3c(n(C)c2c1)[C@@H](CO)N(Cc1ccccc1)CC31CN(C(=O)C2CC2)C1 as the compound, how does the activity change read?
Answer: Its activity change is -20.3% (inactive).

Question: For COc1ccc2c3c(n(C)c2c1)[C@H](CO)N(C(=O)CC1CC1)CC31CCN(Cc2nccs2)CC1, which activity change is on record?
Answer: Its activity change is -91.8% (active).

Question: With O=C(C1CCCCC1)N1CC2(C1)[C@H](c1ccccc1)[C@@H](CO)N2Cc1cncnc1 as the compound, how does the activity change read?
Answer: Its activity change is 32.5% (inactive).

Question: With COc1cccc(S(=O)(=O)N[C@H]2C=C[C@@H](CC(=O)NCc3ccccc3)O[C@@H]2CO)c1 as the compound, how does the activity change read?
Answer: Its activity change is 18.4% (inactive).

Question: Which activity change does the source give for CNC[C@H]1Oc2cc(C#Cc3ccccn3)ccc2S(=O)(=O)N([C@H](C)CO)C[C@@H]1C here?
Answer: Its activity change is -6.84% (inactive).
